In article PMC13494018:

B1: design_597_f3dcd2b3-c7aa-4b15-88bc-bbb8d01a18cd_2475_dldesign_0_cycle1_af2pred (protein)
chain: MTPLEESAAKAQEAREEAAEKEQKGKLLAEKGNYKEGAKEYKKGAEELKKAAKFAEEAGDKEAAERLKKRAERLEKLAKEYEKKAK
B2: design_597_f3dcd2b3-c7aa-4b15-88bc-bbb8d01a18cd_2160_dldesign_0_cycle1_af2pred (protein)
chain: NATEIYREGREKAKELAKKGGKLVKDGEEFARRLVAAANTYFADPEEGEKQLDELIKEAEKESPEAAKIAKEVLKAAKEYLKKLDEEG
B3: design_597_f3dcd2b3-c7aa-4b15-88bc-bbb8d01a18cd_2462_dldesign_0_cycle1_af2pred (protein)
chain: DPLREAAKAAVEAMGKAAKEVGLTKEASELAGLVHEALSAAKAGIHAKEILKEAAEAAKKAAEEYPEAKELFEKVAKEVEKMEKLV
B4: design_597_f3dcd2b3-c7aa-4b15-88bc-bbb8d01a18cd_2142_dldesign_0_cycle1_af2pred (protein)
chain: AAAAAAAEAARAEAAKAFTEAIDLAYSDPKYIPILEKTSEDSAATFIAAGKLSGKTAEWTAKGELIKKTSERIIKDIKK
B5: design_597_f3dcd2b3-c7aa-4b15-88bc-bbb8d01a18cd_1719_dldesign_0_cycle1_af2pred (protein)
chain: LEKNVKKAIEAAKKAIEAGKKAKEAGLEELAKEAIEKAKKAIEAAAKDKASGGETAKETANAAQEARQAKSEAESAIKKK
B6: design_597_f3dcd2b3-c7aa-4b15-88bc-bbb8d01a18cd_601_dldesign_0_cycle1_af2pred (protein)
chain: SKAEEKAKELEEKLKKAEELAKKDPKKGAKYAKEIAKEARKAGKETGETEKFAKIADKAYQIAAEAEFKAK
B7: design_597_f3dcd2b3-c7aa-4b15-88bc-bbb8d01a18cd_1120_dldesign_0_cycle1_af2pred (protein)
chain: MLAKIARIIADITTATAKLLRKTGPKFVKLTKVLAVLADIIGDLALKTGKEEDIKAGGYALAAAERARHAAEAAE
B8: design_597_f3dcd2b3-c7aa-4b15-88bc-bbb8d01a18cd_1536_dldesign_0_cycle1_af2pred (protein)
chain: SGANAAQEARAEYTAAKQLAKINKKDKEKAAKLLEEAYKKVEELAKKADEEGKKIAEKYAKELKELAKKYLKE
B9: design_597_f3dcd2b3-c7aa-4b15-88bc-bbb8d01a18cd_2241_dldesign_0_cycle1_af2pred (protein)
chain: EAAAIAKEAAAVAEEAAKKEEDPGKAEALKKAAKRIKAAAAGTKFEIASAVASAAEQAEWVGYPKEVVDKLEAKAEKIEKA
B10: design_597_f3dcd2b3-c7aa-4b15-88bc-bbb8d01a18cd_1586_dldesign_0_cycle1_af2pred (protein)
chain: AAAIEKAKAAVEELLKAAEEALKLAEKDPSYAKYAEEVKKKINKVAKELKEALLADPSVANKLQEARQIATEAEATAKIKK
B11: design_597_f3dcd2b3-c7aa-4b15-88bc-bbb8d01a18cd_2297_dldesign_0_cycle1_af2pred (protein)
chain: MEEAEKLLKKAEEAAKKGDAETAKKLAEELRELSKKEKDKEKAAAYSEAAFEAKGYAFLAEIKQEKKKELE
B12: design_597_f3dcd2b3-c7aa-4b15-88bc-bbb8d01a18cd_2339_dldesign_0_cycle1_af2pred (protein)
chain: AKALRYAGRAEIYMELAETAAKLAIEAAKKDPAEGKKYLEKMKEKVKKAVELAEKADPALAKEYEAKGKELIEKAEKAIKAQIEKA
B13: design_597_f3dcd2b3-c7aa-4b15-88bc-bbb8d01a18cd_2077_dldesign_0_cycle1_af2pred (protein)
chain: EIKKLAAEAFDYYYEAKAMADALKADKNGKEAAKKIEELAKKIKEYGKKILETKDLKEAKKLYEEAKKLYEEAVKIFDEFAK
B14: design_597_f3dcd2b3-c7aa-4b15-88bc-bbb8d01a18cd_1491_dldesign_0_cycle1_af2pred (protein)
chain: DEGEKLKKEFKEEIEEVAKEAKELVKEGVSPKVAARLVENTAEVLIKEAEKHKEGEEIKKAVKEEAEKKKEEILKL
B15: design_598_15ab41e9-cad4-4381-8935-81f74b313fe8_13_dldesign_0_cycle1_af2pred (protein)
chain: AEKSREEGVKKAEEAAKLAKEAGLEEKAKKIKEAAKKAAKTGTDEDLKELSKTALEAAKLADPEKGAKISELRVEAAGYFELARIQ
B16: design_597_f3dcd2b3-c7aa-4b15-88bc-bbb8d01a18cd_1341_dldesign_0_cycle1_af2pred (protein)
chain: AAAVEAAKAEITKLAAELSAKAFEAKAAASVFPEYKPVYELYKEAAEKAKEGLVLLKALGEKALEEAKKLAEEAKKLAKEGDELEKKL
B17: design_597_f3dcd2b3-c7aa-4b15-88bc-bbb8d01a18cd_1765_dldesign_0_cycle1_af2pred (protein)
chain: SMEEEKKKKEAEKARKEAEKAIEEIKKNPENKELQTEALAKAYEAKAIDKEVGKEAIKKVREAIKEARKKL
B18: design_597_f3dcd2b3-c7aa-4b15-88bc-bbb8d01a18cd_2474_dldesign_0_cycle1_af2pred (protein)
chain: MKADEEAAKKAAAARDTAFDKIAAGEDPQAAYDAAKAEMKKIAEEYGVSPETKEKIEKGIKALERFAAAAAKAAA
B19: design_597_f3dcd2b3-c7aa-4b15-88bc-bbb8d01a18cd_1339_dldesign_0_cycle1_af2pred (protein)
chain: AEAEKYKKEAEKALKELEEIAKKYPSSTKIQANYESAKEYFEHNEQAAKLNPEKAAEAYKKAYEYAKRKLEEAKKIAEELEKKE
B20: design_597_f3dcd2b3-c7aa-4b15-88bc-bbb8d01a18cd_1020_dldesign_0_cycle1_af2pred (protein)
chain: GHSEEGKEISEKIREISRIAKEAGKEIKKYPGGEELMKELGETRDKAIDEAAEGGLEEAKKALEKVKKAAKELLKKAKA
B21: design_598_15ab41e9-cad4-4381-8935-81f74b313fe8_121_dldesign_0_cycle1_af2pred (protein)
chain: MMEKKKKEAEIKRDAAIEQAKTIVEANKDKPFEEILEKVEKSVERFKESIEKIDPEIGKEEGEKARKESEEIVKKASEA
B22: design_597_f3dcd2b3-c7aa-4b15-88bc-bbb8d01a18cd_1026_dldesign_0_cycle1_af2pred (protein)
chain: MEVVEKMAEEIAKAAEEAGDKVTAALARAVAARAKKEKEISPEEAVKRLGEDAKFMAEDNGNEELAKKIKEIAEKALKEV
B23: design_597_f3dcd2b3-c7aa-4b15-88bc-bbb8d01a18cd_925_dldesign_0_cycle1_af2pred (protein)
chain: HKEENEAMKEILDEFNEAGRKMQEYVKAGKLEEAKKALEEEAKKMLEIGKKAGENALELAEELVEEARRNLEKAIEAAK
B24: design_598_15ab41e9-cad4-4381-8935-81f74b313fe8_148_dldesign_0_cycle1_af2pred (protein)
chain: MAEEAKKTSDAIREMVKIAKEAGKEVAGSPEAQKKIAAARDKAMDAVAAGEDPEEQLKKAKEEIEAVVAEEKA
B25: design_597_f3dcd2b3-c7aa-4b15-88bc-bbb8d01a18cd_2262_dldesign_0_cycle1_af2pred (protein)
chain: AEAEEALKAAKAAAAKAKEAADAAIADPATKAAGEKAKKLIEAREKKAEANASDVRVLQSAVEFFNHMAAALKKILA
B26: design_598_15ab41e9-cad4-4381-8935-81f74b313fe8_72_dldesign_0_cycle1_af2pred (protein)
chain: SELVKKASDLYRELVRKAREVAEKAGKAGDPEEAKKLAGDAVWAAQENVEEGIKIAKELGKKTGVEKEVEEFIKLMKEYAKALEEVSN
B27: design_597_f3dcd2b3-c7aa-4b15-88bc-bbb8d01a18cd_2012_dldesign_0_cycle1_af2pred (protein)
chain: AEAKKEAAKLSEEAAELAAEAWLKAKKAKPEEAEKYKKAAEYFKEAIKILQAGEDLEKAKALYEKGKALYEEA
B28: design_597_f3dcd2b3-c7aa-4b15-88bc-bbb8d01a18cd_627_dldesign_0_cycle1_af2pred (protein)
chain: MYKELAENYRKGVRALSRRYRLRAELDPAKAAEYGAEATRERDKLFNASPEEVKKAAEEWAKEEAAVAAEAAALAAAA
B29: design_597_f3dcd2b3-c7aa-4b15-88bc-bbb8d01a18cd_1493_dldesign_0_cycle1_af2pred (protein)
chain: AEAERARREAALAEAERRAAELIFAAVDEGTKVSNEEAAKVMEETRARIEALMDETGAAYDPERAAEIRDRATATMTRLAESYK
B30: design_597_f3dcd2b3-c7aa-4b15-88bc-bbb8d01a18cd_2336_dldesign_0_cycle1_af2pred (protein)
chain: AQAAKVAAALAAAEKRLAISTARAKELAKKNPQAGYEYMEIRTDHMAAALAKVDPAAGAEVKARGAALAAEIKA
B31: design_597_f3dcd2b3-c7aa-4b15-88bc-bbb8d01a18cd_2357_dldesign_0_cycle1_af2pred (protein)
chain: NEEIKAKQLAGRLEALADSLKSAAEKAAKETKDPEKAKKLKEIAKEAEKAVEEAKKKIKEGKAEEAYKEGKEKVEKAKKEVEKIAKE
B32: design_597_f3dcd2b3-c7aa-4b15-88bc-bbb8d01a18cd_1746_dldesign_0_cycle1_af2pred (protein)
chain: SLKTKALAEAGRAIALSDSVISALPDSELAKKAKEIKKKAEEAMEKAEKGEKLEEALKEAKKLKEEAKKLRKEAEKEKKA
B33: design_597_f3dcd2b3-c7aa-4b15-88bc-bbb8d01a18cd_2332_dldesign_0_cycle1_af2pred (protein)
chain: SVVEEVKEEAKKAIEEGKKGDAGTAAALGYEAKALAEQKAKLYPEEAEELKKIAEEVKKEAKEIAEKKLKEKKAA
B34: design_598_15ab41e9-cad4-4381-8935-81f74b313fe8_127_dldesign_0_cycle1_af2pred (protein)
chain: SAMDLLLEILDYNDEALKAAKEGNKEEMEKYIKKAFEIAEELGKKYGPEAEERAKRYVEKAKKEAEEIYKK
B35: design_597_f3dcd2b3-c7aa-4b15-88bc-bbb8d01a18cd_2381_dldesign_0_cycle1_af2pred (protein)
chain: AAAEAAAAAAKAAAKAEAAKHLEKAFDLIADGGTVEEVEKEAEKAIEYAAKADEKYKKLAERTAKRIIENAKIAAKREEEN
B36: design_598_15ab41e9-cad4-4381-8935-81f74b313fe8_88_dldesign_0_cycle1_af2pred (protein)
chain: GSAKELAEKLRYVNRKIKEAGELAKELEKAGYPEEAKKLRELAQKARDALMAGDLDAAYKAAKELEEKIKEAKKKLEA
B37: design_597_f3dcd2b3-c7aa-4b15-88bc-bbb8d01a18cd_1306_dldesign_0_cycle1_af2pred (protein)
chain: GKMKEDEEKLKEIEKEAKKAIEEAKKLAKEDPKKGAEYAKKASKEITERGTELGKTMSPEVRKKLAEVVQKAREELTEIAFKAR
B38: design_597_f3dcd2b3-c7aa-4b15-88bc-bbb8d01a18cd_1782_dldesign_0_cycle1_af2pred (protein)
chain: MEEVKKKVAEAVQAGYRAAATLSKEEGKKLREETKELAKKLTELVKKSEELAGDPEKAKALADEATKIAEKAKEEYEKIDKA

The binders below were run against VTCN1, Q7Z7D3.
VTCN1, Q7Z7D3, sequence (Q7Z7D3 whole entry): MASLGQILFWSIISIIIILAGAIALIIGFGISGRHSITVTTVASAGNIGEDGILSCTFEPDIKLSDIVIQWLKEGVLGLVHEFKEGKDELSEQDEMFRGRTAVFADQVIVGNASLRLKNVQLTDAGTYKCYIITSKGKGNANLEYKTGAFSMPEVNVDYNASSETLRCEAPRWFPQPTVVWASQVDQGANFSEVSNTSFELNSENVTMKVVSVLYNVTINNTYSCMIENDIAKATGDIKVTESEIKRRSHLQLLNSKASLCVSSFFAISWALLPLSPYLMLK
With B1 the “binding in a display sort” value was “not found (inactive)”.
In the case of B2, the “binding in a display sort” value is reported as “not found (inactive)”.
B3 was tested, and the “binding in a display sort” value was “not found (inactive)”.
B4 was tested, and the “binding in a display sort” value was “not found (inactive)”.
B5 was tested, and the “binding in a display sort” value was “not found (inactive)”.
In the case of B6, the “binding in a display sort” value is reported as “not found (inactive)”.
In the case of B7, the “binding in a display sort” value is reported as “not found (inactive)”.
With B8 the “binding in a display sort” value was “not found (inactive)”.
In the case of B9, the “binding in a display sort” value is reported as “not found (inactive)”.
B10 was tested, and the “binding in a display sort” value was “not found (inactive)”.
In the case of B11, the “binding in a display sort” value is reported as “not found (inactive)”.
B12 was tested, and the “binding in a display sort” value was “not found (inactive)”.
B13 was tested, and the “binding in a display sort” value was “not found (inactive)”.
B14 was tested, and the “binding in a display sort” value was “not found (inactive)”.
In the case of B15, the “binding in a display sort” value is reported as “not found (inactive)”.
With B16 the “binding in a display sort” value was “not found (inactive)”.
For B17, the “binding in a display sort” value was “not found (inactive)”.
B18 was tested, and the “binding in a display sort” value was “not found (inactive)”.
For B19, the “binding in a display sort” value was “not found (inactive)”.
B20 was tested, and the “binding in a display sort” value was “not found (inactive)”.
For B21, the “binding in a display sort” value was “not found (inactive)”.
With B22 the “binding in a display sort” value was “not found (inactive)”.
With B23 the “binding in a display sort” value was “not found (inactive)”.
In the case of B24, the “binding in a display sort” value is reported as “not found (inactive)”.
With B25 the “binding in a display sort” value was “not found (inactive)”.
For B26, the “binding in a display sort” value was “not found (inactive)”.
B27 was tested, and the “binding in a display sort” value was “not found (inactive)”.
In the case of B28, the “binding in a display sort” value is reported as “not found (inactive)”.
B29 was tested, and the “binding in a display sort” value was “not found (inactive)”.
With B30 the “binding in a display sort” value was “not found (inactive)”.
In the case of B31, the “binding in a display sort” value is reported as “not found (inactive)”.
For B32, the “binding in a display sort” value was “not found (inactive)”.
B33 was tested, and the “binding in a display sort” value was “not found (inactive)”.
For B34, the “binding in a display sort” value was “not found (inactive)”.
B35 was tested, and the “binding in a display sort” value was “not found (inactive)”.
In the case of B36, the “binding in a display sort” value is reported as “not found (inactive)”.
In the case of B37, the “binding in a display sort” value is reported as “not found (inactive)”.
B38 was tested, and the “binding in a display sort” value was “not found (inactive)”.
